This is a sample that favours compounds with a hit; in the whole collection about 1.2% have one here.
gsp ag – qHTS for Agonist of gsp, the Etiologic Mutation Responsible for Fibrous Dysplasia/McCune-Albright Syndrome: qHTS; gsp mutant cells, cAMP HTRF, 30 min; Potency, µM (series often up to 76.9 µM), most hits filed as activators; 340,000 tested, 0.13% active; active = well fitted activation curve with a large enough effect; inconclusive = small, poorly fitted or top-dose-only effect, or another doubt; inactive = no such curve, though single readings can be large or run the other way; cell line not stated here;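 also: phosphodiesterase inhibitor Ro 20-1724 added with compounds to block cAMP breakdown; nearly all actives have a fitted effect of over 60% in size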
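Cells stably selected in G418 were plated at 2000/well, grown 16-24 hr, then given compounds in DMSO with the PDE inhibitor […] (300 uM solution added) for 30 min at 37C; cAMP was read by HTRF.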
Akt phos inh – HTS Assay for Inhibitors of Akt Phophorylation: Primary Screen; AID 651550, 2012; 360,000 tested, 0.32% active; activity change, % for hits at 50 µM; Neuro2A IGF-stimulated pAkt S473 HTRF, 20 min; active compounds read low; in the data active = activity change below about -80%; inconclusive = mostly about -51% to -80%
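Single-point screen (50 µM final compound) in Neuro2A cells stimulated 20 min with 6 nM IGF at 37 deg C. After lysis, Ser473-phosphorylated Akt read by HTRF (ex 330 nm, em 615/665 nm) as the 665/615 ratio.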
RXFP1 agonist – qHTS Assay for Agonists of the Relaxin Receptor RXFP1; Relaxin receptor 1 (Homo sapiens), Q9HBX9; 370,000 tested, 0.3% active; Potency, µM (doses to about 57.5 µM), actives largely listed as activators; HEK293T-RXFP1 cAMP TR-FRET, 30 min; response scale: percent of porcine relaxin response, buffer zero; active = well fitted activation curve with a large enough effect; inconclusive = small, poorly fitted or top-dose-only effect; also: nearly all actives have a fitted effect of over 60% in size
Target sequence (Q9HBX9 whole entry, looked up): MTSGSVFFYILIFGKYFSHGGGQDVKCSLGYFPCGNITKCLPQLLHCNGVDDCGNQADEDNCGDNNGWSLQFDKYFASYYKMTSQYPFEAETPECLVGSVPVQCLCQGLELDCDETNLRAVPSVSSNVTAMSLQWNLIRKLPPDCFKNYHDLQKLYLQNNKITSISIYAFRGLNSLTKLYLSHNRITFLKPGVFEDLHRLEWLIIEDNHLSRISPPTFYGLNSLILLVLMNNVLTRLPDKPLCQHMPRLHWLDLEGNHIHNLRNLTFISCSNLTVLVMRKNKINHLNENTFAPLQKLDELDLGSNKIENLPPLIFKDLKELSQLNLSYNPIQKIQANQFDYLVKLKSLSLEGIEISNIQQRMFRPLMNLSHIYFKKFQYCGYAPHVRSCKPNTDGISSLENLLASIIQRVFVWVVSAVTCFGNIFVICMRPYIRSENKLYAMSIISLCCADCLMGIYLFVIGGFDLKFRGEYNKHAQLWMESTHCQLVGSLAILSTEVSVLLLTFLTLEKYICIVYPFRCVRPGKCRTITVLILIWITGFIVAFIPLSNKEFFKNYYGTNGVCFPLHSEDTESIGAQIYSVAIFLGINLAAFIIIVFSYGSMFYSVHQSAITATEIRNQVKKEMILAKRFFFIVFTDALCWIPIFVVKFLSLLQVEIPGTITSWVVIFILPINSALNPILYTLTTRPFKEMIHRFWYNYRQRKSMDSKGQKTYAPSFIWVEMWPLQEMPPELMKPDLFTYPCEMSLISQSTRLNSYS
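HEK293T cells stably expressing RXFP1 were pretreated with the PDE4 inhibitor Ro 20174, exposed to compounds for 30 min at 37C, lysed, and cAMP was read by TR-FRET. Data normalized to buffer (basal) and 29 nM porcine relaxin (100%).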
RXFP1 antag – qHTS Assay for Antagonists of the Relaxin Receptor RXFP1; Relaxin receptor 1 (Homo sapiens), Q9HBX9; HEK293-RXFP1, relaxin-stimulated cAMP HTRF, 30 min; active compounds read low; activity change, negative = inhibition, % at 57.5 µM; 350,000 tested, 0.59% active;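 active = activity change of -60% or lower, but not beyond a set lower limit; inconclusive = change between -60% and -40%, or beyond the set limit; inactive = change above -40%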
gsp antag – qHTS for Antagonists of gsp, the Etiologic Mutation Responsible for Fibrous Dysplasia/McCune-Albright Syndrome: qHTS; 340,000 tested, 0.4% active; gsp-mutant cells, cAMP HTRF, 30 min; AID 624288, 2012; Potency, µM (doses to about 76.9 µM), hits mostly inhibitors; calls by dose curve; cell line not stated here;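 also: intracellular cAMP measured with PDE inhibitor Ro 20-1724 present during compound exposure; nearly all actives have a fitted effect of over 65% in size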
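HTRF cAMP measurement after 30 min RT detection following 30 min, 37C compound treatment alongside […] (added as 300 uM solution) in G418-selected cells seeded at 2000/well and grown 16–24 h.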
A number is an active result; 0 = inactive; ? = inconclusive; - = no result given; [ ] = remark or other dose.

SMILES	gsp ag	Akt phos inh	RXFP1 agonist	RXFP1 antag	gsp antag
CCSC1=C(C#N)C(c2ccc(Cl)cc2)C2=C(CCCC2=O)N1 (centres undefined)	0	0	0	0	44.7µM
Cc1ccc(C)n1-c1ccc(C(=O)N2CCOCC2)cc1	0	-106%	0	0	0
COc1ccc(C(=O)C2CCCN(C3Cc4ccccc4C3)C2)c(OC)c1 (centres undefined)	0[15.4 µM]	0	0	-65	0
O=C(NCc1ccccc1)C1CCN(S(=O)(=O)c2ccc(N3CCCC3=O)cc2)CC1	?	0	0	0	0
Cc1csc(NC(=O)c2ccccc2O)n1	0	-99%	0	0	0
CCOc1ccc2nc(N3CCCC(C(=O)Nc4ccc(Br)c(C)c4)C3)sc2c1 (centres undefined)	-	-	0	0	-
CC(C)Cn1c(-c2csc3ccccc23)n[nH]c1=S	0	0	0	0	0
Cn1c(=O)c(C(=O)c2ccccc2)nc2ccccc21	0	0	0	0	0[15.4 µM]
CCCCCCCCNc1ncnc2ccccc12	0	-	0	0	0.89µM
Clc1cccc(CN2CCc3c([nH]c4ccccc34)C2)c1	0	0	0	-64	0
O=c1c(N2CCCCC2)csc2ccc(F)cc12	-	-	0	0	-
COc1ccc(CCC(=O)NCc2ccc3c(c2)CCN3C(=O)c2cccc(C)c2)cc1	-	-	0	-96	-
COc1ccc(OC)c(-n2nnnc2SCC(=O)Nc2ccc(C(=O)N3CCCCC3)cc2)c1	0	0	0	0	?
CC(C)C(=O)NC(=O)COC(=O)/C=C/c1cccs1	0[15.4 µM]	0	0	0	0
Cc1ccc(S(=O)(=O)CC(=O)Nc2nc3c(C)cc(C)cc3s2)cc1	-	-	0	0	-
CN(c1ccccc1)S(=O)(=O)c1cccc(C(=O)Nc2nccs2)c1	0	0	0	0	0
COc1ccc(C2C(C(=O)Nc3cccc(C)n3)c3ccccc3C(=O)N2C)cc1 (centres undefined)	0	-109.7%	0	0	0
CCS(=O)(=O)N1CCc2cc(C(=O)N3CCN(c4cccc(C(F)(F)F)c4)CC3)ccc21	-	-	0	-	-
COc1ccc(-c2nc(CNS(=O)(=O)c3cccc(F)c3)cs2)cc1	-	-	0	0	-
CCCCN(Cc1cc2cc(OC)ccc2[nH]c1=O)C(=O)c1ccco1	?	-93%	0	0	0
Oc1ccc(N2CCN(c3ncnc4sc(-c5ccccc5)cc34)CC2)cc1	0[15.4 µM]	0	0	0	0
CCOc1ccc2[nH]c(C)c(CN3CCN(CC)CC3)c(=O)c2c1	?	-122%	0	0	0
CCOC(=O)N1CCN(C(=O)c2cc3cc(F)ccc3[nH]2)CC1	0[15.4 µM]	0	0	0	0
CC(=O)c1cccc(N(C(=O)c2csnn2)C(C(=O)NC2CCCC2)c2ccccc2)c1 (centres undefined)	0	0	0	-79.6	0
CCc1ccc(NCc2cc3ccc(OC)cc3n(CC(=O)Nc3ccc(C(C)C)cc3)c2=O)cc1	-	-	0	-	-
SMILES	gsp ag	Akt phos inh	RXFP1 agonist	RXFP1 antag	gsp antag
OCc1cn(Cc2ccc(O)c3ncccc23)cn1	-	-	0	-	-
CCOC(=O)N1CCN(C(=O)c2cc(COc3ccc(OC)cc3Cl)on2)CC1	0	0	0	0	35µM
CC(C)CN1C(=O)c2ccc(C(=O)Nc3ccc(O)cc3C(=O)O)cc2C1=O	0[15.4 µM]	0	0	0	0
CC(C)(C)OC(=O)N[C@@H](Cc1ccccc1)c1nnc(S(=O)(=O)Cc2ccccc2)o1	-	-	0	-	-
COc1cc(C2C=C(C34CC5CC(CC(C5)C3)C4)NC(=S)N2)cc(OC)c1OC (centres undefined)	0	-113%	0	0	?
Cc1sc2ncn(CC(=O)Nc3ccc(C(C)C)cc3)c(=O)c2c1S(=O)(=O)N1CCN(c2ncccn2)CC1	-	-	25µM	-	-
CCOc1ccc(NS(=O)(=O)c2ccc(NC(=S)NC(=O)C(C)C)cc2)cc1	0	0	0	0	0
COCCN=c1scc(-c2ccco2)n1/N=C/c1ccc(O)c(O)c1O	0[15.4 µM]	0	0	-103.8	?
COc1cccc(-c2nnc(NC(=O)c3ccc(S(=O)(=O)N4CC(C)OC(C)C4)cc3)o2)c1 (centres undefined)	0	0	0	0	35µM
N#Cc1ccccc1Cn1cc(/C=C/[N+](=O)[O-])c2ccccc21	0[15.4 µM]	0	0	-65	0
O=C(CSc1oc(-c2ccco2)nc1S(=O)(=O)c1ccc(Br)cc1)c1ccc(Cl)cc1	-	-	0	0	-
CN(C)S(=O)(=O)n1cnc([C@H]2c3c(ncn3Cc3ccccc3)C[C@H]3COC(=O)[C@@H]32)c1	0	0	0	-	50.1µM
O=C1CC(N2CCN(c3ccc(Cl)c(Cl)c3)CC2)C(=O)N1 (centres undefined)	0	-120%	0	0	0
Cc1cccc(N2CCN(C(=O)c3nn(C)c4c3CS(=O)(=O)c3ccccc3-4)CC2C)c1 (centres undefined)	0	0	0	0	35µM
CN(C(=O)COC(=O)/C=C/c1cccs1)C1CCCCC1	0	0	-	-88	0
C=CCn1cc(-c2ccc(Cl)cc2)cc(C#N)c1=O	0	0	0	0	0
CCOC(=O)C(=CNc1cc(C)nn1-c1ccccc1)C(=O)OCC	0	0	0	0	?
COCCn1nnnc1C(C(C)C)N(Cc1ccccc1)Cc1cc2cc(OC)ccc2[nH]c1=O (centres undefined)	?	0	0	0	0
O=[N+]([O-])c1ccc(N=Nc2c(Cl)cc(O)cc2Cl)cc1	0	0	0	0	16µM
CCCSc1nnc(NC(=O)CSc2sc3c(O)cc(=O)[nH]c3c2C#N)s1	0	0	0	0	0
Cc1csc2ncc(C(=O)NC(C)c3ccccc3)c(=O)n12 (centres undefined)	18µM	0	0	0	0
Cc1ccc(NC(=O)C2SC(=Nc3ccccc3)C(C(=O)Nc3ccc(Cl)cc3)=C2N)cc1 (centres undefined)	0[15.4 µM]	0	0	-66.4	0
C/C(=N/NC(=O)c1ccncc1)C(=O)O	-	-	-	0	-
COc1ccc(/C=C2\SC(=S)N(NS(=O)(=O)c3ccccc3)C2=O)c(OC)c1	0	0	0	-68	?
COc1cccc(C2C(C(=O)c3ccco3)=C(O)C(=O)N2CCN(C)C)c1OC (centres undefined)	0	0	0	0	0
O=C(NCC(c1ccco1)N1CCc2ccccc21)C(=O)Nc1ccccc1F (centres undefined)	0	0	0	0	0
CCN(CC)S(=O)(=O)c1cccc(-c2nnc(SCc3nnc(-c4ccccc4)o3)n2C)c1	0	-99%	0	0	0
CN1CCN(C(=O)C2CCCCC2)CC1	-	-	-	0	-
O=C(Nc1ccc(S(=O)(=O)N2CCCC2)cc1)c1cccs1	0[15.4 µM]	0	0	0	-
N#Cc1c(-c2ccccc2)nc(SCC(=O)NC2CCCCC2)[nH]c1=O	?	0	22µM	0	0
